From article PMC5700166 come the findings set out here.

Common to all, as to experiment: protein-binding microarray (PBM); PBM: ~300 nM protein, 6 mM HEPES pH 7.8, 80 mM KCl, 0.5 mM EDTA, 0.5 mM EGTA, 6% glycerol, 35 ng/ul poly-dIdC, 1% milk, 1 h, room temperature; Ap Aiptasia and Nv Nematostella (sea anemones) / Co Capsaspora / Aq Amphimedon (sponge) / Dm Drosophila / Hu human; RHD is the Rel homology domain; high values mean tight binding
Conditions in all cases: dsDNA, one strand shown

The target of one assay is T1, GST-Ap-NF-kB RHD (Exaiptasia pallida (Aiptasia), UniProt A0A913YAJ5 2-422).
T1 sequence: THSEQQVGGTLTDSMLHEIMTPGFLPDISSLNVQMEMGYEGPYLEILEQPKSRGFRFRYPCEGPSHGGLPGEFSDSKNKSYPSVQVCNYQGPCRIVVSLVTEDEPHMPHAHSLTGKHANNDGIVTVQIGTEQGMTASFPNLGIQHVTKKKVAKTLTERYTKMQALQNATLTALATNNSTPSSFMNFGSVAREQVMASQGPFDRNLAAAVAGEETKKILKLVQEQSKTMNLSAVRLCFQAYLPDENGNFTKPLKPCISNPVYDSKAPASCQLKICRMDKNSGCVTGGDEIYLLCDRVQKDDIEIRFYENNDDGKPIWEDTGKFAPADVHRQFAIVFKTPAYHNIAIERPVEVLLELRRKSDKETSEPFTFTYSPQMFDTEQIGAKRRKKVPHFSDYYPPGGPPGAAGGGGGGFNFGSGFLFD

The target in assay [1] is T2, GST-Nv-NF-kB (Cys allele) (Nematostella vectensis, UniProt E5G601 2-411).
T2 sequence: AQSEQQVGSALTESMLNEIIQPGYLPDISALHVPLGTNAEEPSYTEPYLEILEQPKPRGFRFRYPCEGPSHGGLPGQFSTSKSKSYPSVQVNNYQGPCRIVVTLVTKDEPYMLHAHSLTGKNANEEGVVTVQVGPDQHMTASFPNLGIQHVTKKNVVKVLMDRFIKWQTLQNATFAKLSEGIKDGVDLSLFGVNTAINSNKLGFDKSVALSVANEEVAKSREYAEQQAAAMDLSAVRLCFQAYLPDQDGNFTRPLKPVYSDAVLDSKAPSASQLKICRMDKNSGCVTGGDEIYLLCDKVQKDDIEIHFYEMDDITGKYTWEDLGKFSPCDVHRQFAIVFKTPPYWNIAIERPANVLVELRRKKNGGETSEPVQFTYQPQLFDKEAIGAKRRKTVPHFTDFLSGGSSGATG

The target of the next assay is T3, GST-Co-NF-kB (Capsaspora owczarzaki, UniProt F1ARL5 200-546).
T3 sequence: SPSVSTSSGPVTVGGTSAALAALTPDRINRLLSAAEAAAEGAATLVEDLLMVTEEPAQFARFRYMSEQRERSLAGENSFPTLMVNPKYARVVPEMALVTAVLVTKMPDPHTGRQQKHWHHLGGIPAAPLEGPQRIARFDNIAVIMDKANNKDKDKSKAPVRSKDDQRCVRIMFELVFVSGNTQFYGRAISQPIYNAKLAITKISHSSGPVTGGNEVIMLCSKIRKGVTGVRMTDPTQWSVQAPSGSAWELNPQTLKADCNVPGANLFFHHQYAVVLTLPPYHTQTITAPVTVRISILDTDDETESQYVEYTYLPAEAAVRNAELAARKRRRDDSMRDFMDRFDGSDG

Another assay addresses T4, GST-Dm-Relish (Drosophila melanogaster, UniProt Q94527 99-473).
T4 sequence: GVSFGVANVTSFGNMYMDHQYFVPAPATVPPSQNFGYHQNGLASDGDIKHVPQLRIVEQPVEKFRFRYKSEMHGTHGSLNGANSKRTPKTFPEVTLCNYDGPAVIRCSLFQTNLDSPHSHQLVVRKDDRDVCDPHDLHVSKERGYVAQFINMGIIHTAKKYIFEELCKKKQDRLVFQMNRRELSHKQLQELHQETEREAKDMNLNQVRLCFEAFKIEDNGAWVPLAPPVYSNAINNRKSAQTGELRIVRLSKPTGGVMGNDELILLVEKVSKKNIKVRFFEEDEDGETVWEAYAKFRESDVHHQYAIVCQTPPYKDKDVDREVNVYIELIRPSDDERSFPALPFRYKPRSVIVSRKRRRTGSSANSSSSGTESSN

The next assay concerns the target T5, GST-Aq-NF-kB (Amphimedon queenslandica, UniProt A9Y5G7 2-389).
T5 sequence: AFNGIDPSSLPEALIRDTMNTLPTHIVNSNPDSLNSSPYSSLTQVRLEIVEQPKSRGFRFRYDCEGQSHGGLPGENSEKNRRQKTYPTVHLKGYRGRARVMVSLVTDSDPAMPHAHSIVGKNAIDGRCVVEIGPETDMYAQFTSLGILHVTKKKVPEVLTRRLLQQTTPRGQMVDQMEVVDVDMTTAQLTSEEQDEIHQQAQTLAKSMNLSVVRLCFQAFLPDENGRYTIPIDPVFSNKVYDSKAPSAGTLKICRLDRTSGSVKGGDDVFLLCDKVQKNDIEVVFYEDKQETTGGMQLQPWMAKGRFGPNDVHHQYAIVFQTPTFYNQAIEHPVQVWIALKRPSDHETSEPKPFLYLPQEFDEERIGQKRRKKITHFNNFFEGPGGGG

With “CCGATTAACATCAGGAATACCCATGATGTTAATCGGGTCTTGATTCGCTTGACGCTGCTG”, the binding signal with GST-Ap-NF-kB RHD was 4.37 z-score; in assay [1], 4.62 z-score; with GST-Co-NF-kB, 1.39 z-score; with GST-Dm-Relish, 4.16 z-score; with GST-Aq-NF-kB it was 4.54 z-score.

For “CCGATTAACATCAGGGAATTCCATGATGTTAATCGGGTCTTGATTCGCTTGACGCTGCTG”, the binding signal with GST-Ap-NF-kB RHD was determined as 5.46 z-score; in assay [1], 6.55 z-score; with GST-Co-NF-kB it was 3.71 z-score; in the assay with GST-Dm-Relish, 7.15 z-score; with GST-Aq-NF-kB, 6.68 z-score.

For the sequence “CCGATTAACATCACACCACCCCCTGATGTTAATCGGGTCTTGATTCGCTTGACGCTGCTG”, the binding signal with GST-Ap-NF-kB RHD stood at 3.79 z-score; in assay [1], 2.72 z-score; with GST-Co-NF-kB it was 2.88 z-score; with GST-Dm-Relish, 2.4 z-score; with GST-Aq-NF-kB, 3.3 z-score.

With “CCGATTAACATCAGGGAAAATGATGATGTTAATCGGGTCTTGATTCGCTTGACGCTGCTG”, the binding signal with GST-Ap-NF-kB RHD was determined as 2.8 z-score; in assay [1] it was 4.26 z-score; with GST-Co-NF-kB it was 3.42 z-score; with GST-Dm-Relish it was 1.15 z-score; with GST-Aq-NF-kB it was 3.05 z-score.

Turning to “CCGATTAACATCAGCGAATTCCCTGATGTTAATCGGGTCTTGATTCGCTTGACGCTGCTG”, the binding signal amounted to 3.47 z-score with GST-Ap-NF-kB RHD; 4.45 z-score in assay [1]; 2.15 z-score with GST-Co-NF-kB; 2.72 z-score in the assay with GST-Dm-Relish; 3.61 z-score in the assay with GST-Aq-NF-kB.

“CCGATTAACATCAGGCATTTCCCTGATGTTAATCGGGTCTTGATTCGCTTGACGCTGCTG”: the binding signal with GST-Ap-NF-kB RHD amounted to 3 z-score; in assay [1], 5.12 z-score; in the assay with GST-Co-NF-kB, 1.77 z-score; in the assay with GST-Dm-Relish it was 1.97 z-score; in the assay with GST-Aq-NF-kB, 6.69 z-score.

In the case of “CCGATTAACATCAGGGGGTAATATGATGTTAATCGGGTCTTGATTCGCTTGACGCTGCTG”, the binding signal in the assay with GST-Ap-NF-kB RHD worked out at 4.99 z-score; in assay [1] it was 4.47 z-score; with GST-Co-NF-kB, 6.77 z-score; with GST-Dm-Relish, 2.66 z-score; with GST-Aq-NF-kB it was 4.45 z-score.

As for “CCGATTAACATCAAAAATCCCATTGATGTTAATCGGGTCTTGATTCGCTTGACGCTGCTG”, the binding signal with GST-Ap-NF-kB RHD was 3.2 z-score; in assay [1], 3.67 z-score; in the assay with GST-Co-NF-kB, 1.08 z-score; with GST-Dm-Relish, 7.97 z-score; with GST-Aq-NF-kB, 3.96 z-score.

Turning to “CCGATTAACATCAATGTCCCCCCTGATGTTAATCGGGTCTTGATTCGCTTGACGCTGCTG”, the binding signal with GST-Ap-NF-kB RHD came out at 5.26 z-score; in assay [1], 4.79 z-score; with GST-Co-NF-kB, 8.35 z-score; with GST-Dm-Relish, 3.82 z-score; with GST-Aq-NF-kB it was 4.85 z-score.

Consider “CCGATTAACATCAATCGTCCCCCTGATGTTAATCGGGTCTTGATTCGCTTGACGCTGCTG”, for which the binding signal with GST-Ap-NF-kB RHD came out at 5.15 z-score; in assay [1] it was 4.15 z-score; with GST-Co-NF-kB, 6.83 z-score; with GST-Dm-Relish, 2.93 z-score; with GST-Aq-NF-kB, 4.81 z-score.

On to “CCGATTAACATCAAGGGAAACCCTGATGTTAATCGGGTCTTGATTCGCTTGACGCTGCTG”, for which the binding signal in the assay with GST-Ap-NF-kB RHD amounted to 4.71 z-score; in assay [1], 5.3 z-score; with GST-Co-NF-kB, 2.82 z-score; with GST-Dm-Relish it was 7.64 z-score; in the assay with GST-Aq-NF-kB, 5.8 z-score.

Regarding “CCGATTAACATCACCGCCCCCCCTGATGTTAATCGGGTCTTGATTCGCTTGACGCTGCTG”, the binding signal was 3.91 z-score with GST-Ap-NF-kB RHD; 4.65 z-score in assay [1]; 3.8 z-score with GST-Co-NF-kB; 4.88 z-score with GST-Dm-Relish; 4.3 z-score with GST-Aq-NF-kB.

Consider “CCGATTAACATCAAGAGTTTCCCTGATGTTAATCGGGTCTTGATTCGCTTGACGCTGCTG”, for which the binding signal in the assay with GST-Ap-NF-kB RHD was 4.29 z-score; in assay [1] it was 5.34 z-score; with GST-Co-NF-kB, 3.98 z-score; with GST-Dm-Relish, 2.43 z-score; with GST-Aq-NF-kB, 5.12 z-score.
